# Data from ChEMBL document CHEMBL3988442, “University of Dundee, Small-Polar-MMV Screening Library” (2021).
# In all, about 69,000 compounds went through this assay and about 1,000 (1.4%) showed an effect of 50% or more. This is one part of a sample in which strong results are shown more often than they occur.
# Tested on: Leishmania donovani
# Assay: Leishmania intramacrophage assay
# Format: functional, organism-based
# Set-up: scale not given: in the data most compounds retested in dose-response had high values
Structure (SMILES),"Percent Effect (30.3 µM, […])","Percent Effect (30 µM, 30.03 µM)"
CCNC(=O)[C@@H]1C[C@H](N)CN1Cc1ccc(Sc2ccc(C)cc2)o1,-2.33%,–
Cc1nn(C)c(C)c1-c1c(-c2ccccc2)ncn1[C@H](CO)C(=O)O,46.15%,–
CC(C)CSCCN1CCCN(S(C)(=O)=O)CC1,6.004%,–
Cc1cc2nc(C(C)C)cc(N3CCC(O)CC3)n2n1,27.64%,–
O=C1CCOC[C@]2(CN(Cc3ccccc3)C[C@H]2c2ccccc2)N1,-10.32%,–
COc1ccc(CC(=O)N2CCC[C@@H](N)[C@@H]2c2ccccc2F)cc1.Cl,50.59%,–
Cc1ccccc1CC(=O)N(C)C1CCCC1,–,-4.753%
COc1cccc(Nc2nc(-c3ccncc3)nc3c2CNCC3)c1.Cl,63.42%,–
CNC(=O)CN1CCC(OCc2ccc(Cl)c(Cl)c2)CC1,23.39%,–
O=C(O)C(F)(F)F.O=S(=O)(NC1CCC12CCN(CC1CCOCC1)CC2)c1ccccc1 (centres undefined),17.74%,–
CN1CCC(c2nnc3ccc(C(=O)N4CCCCC4)cn23)C1.O=C(O)C(F)(F)F (centres undefined),20.31%,–
CCc1c(C(=O)N2CCN(C)[C@@H]3CS(=O)(=O)C[C@@H]32)[nH]c2ccccc12,-15.51%,–
N#Cc1cnc2c(F)cc(F)cc2c1NC1CCN(CC(N)=O)CC1,54.87%,–
Cc1nnc(N2CCO[C@H]3[C@@H](OCc4ccccn4)CC[C@@H]32)s1.O=C(O)C(F)(F)F.O=C(O)C(F)(F)F,-5.183%,–
Cc1ccc(CNC2(Cc3cc(CC(C)C)on3)COC2)o1,-12.32%,–
CCN1CCOCC12CCN(c1cnccn1)CC2.O=C(O)C(F)(F)F,19.49%,–
O=C(C1CCCO1)N1CCc2onc(-c3ccc(Cl)cc3)c2C1 (centres undefined),-19.46%,–
Cc1nc(-c2cncnc2C2CCCNC2)no1.Cl.Cl (centres undefined),9.405%,–
Cc1cc(C(=O)NCc2cccnc2N2CCCC(O)C2)c(C)o1 (centres undefined),26.29%,–
Cc1ccc(C)c(CSc2nnc(C(N)C(C)C)o2)c1.Cl (centres undefined),-13.85%,–
CC1(C)CN(C(CNS(N)(=O)=O)c2ccc(Cl)cc2)CCO1 (centres undefined),-5.286%,–
O=c1[nH]nc(CNCc2ccc(OC34CCCN(CC3)C4)cc2)[nH]1 (centres undefined),39.69%,–
O=C(CO)N1CCC(c2ccnc(Nc3cc(C(F)(F)F)ccn3)n2)C1 (centres undefined),30.85%,–
Cn1cncc1CN1CCCC1c1cncc(Oc2ccc(F)cc2)n1 (centres undefined),23.83%,–
CC(Nc1ncnc2c1CCNC2)c1ccc(C(C)(C)C)cc1 (centres undefined),88.55%,–
CN(CCn1cncc1-c1cnc(N2CCOCC2)nc1)C1CCCC1,22.37%,–
CSCC[C@H](N)c1nnc(SCc2cc(C)ccc2C)o1.Cl,51.5%,–
CC(C)OCCC(=O)NS(=O)(=O)N1CCOc2ccccc21,-11.14%,–
CCS(=O)(=O)N1CCOC2(CCCN(c3cnccn3)C2)C1.O=C(O)C(F)(F)F (centres undefined),26.09%,–
